Test systems include OVCAR-8 ovarian; OVCAR-5 ovarian; OVCAR-4 ovarian; SK-OV-3 ovarian; IGROV1 ovarian; OVCAR-3 ovarian; HS 578T breast; NCI/ADR-RES ovarian; T-47D breast.
Assay in all cases: NCI-60 one-dose screen, 48 h (100 = growth as untreated, 0 = no growth, -100 = all killed)
What all share (conditions): 10 µM

The panel holds about 83,000 compounds, 20% with a hit somewhere; the sample as a whole holds those more often.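 Plates (96-well) were seeded with cells, treated with compound at one concentration, and incubated for 48 hours before percent growth was determined.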 Values without a mark were called inactive. Calls of active or inactive are those of the source. The calls were made as follows: active = growth percent below 10; inactive = the rest.

For the compound `COc1ccc(/C=C/C(=O)Nc2ccc(-c3nc4ccc(F)cc4s3)cc2)cc1`, the growth was 103% in the assay on OVCAR-8 ovarian; 112% in the assay on OVCAR-5 ovarian; 83.2% in the assay on OVCAR-4 ovarian; 114% in the assay on SK-OV-3 ovarian; 104% in the assay with IGROV1 ovarian; 113% with OVCAR-3 ovarian. The growth was 111% with HS 578T breast, 111% in the assay on NCI/ADR-RES ovarian and 91% in the assay on T-47D breast.

On to `COc1cc2c(cc1OCCCCCCN1CCN(CC(=O)Nc3ccc(Cl)cc3C(=O)c3ccccc3Cl)CC1)N=CC1CCCN1C2=O` (configuration not stated), for which the growth with OVCAR-8 ovarian was -81.7% (active); in the assay on OVCAR-5 ovarian, -74.4% (active); with OVCAR-4 ovarian, -88.9% (active); in the assay with SK-OV-3 ovarian, -90.2% (active); in the assay on IGROV1 ovarian it was -79% (active); in the assay on OVCAR-3 ovarian, -91.9% (active). Besides, the values for the growth with HS 578T breast, in the assay with NCI/ADR-RES ovarian and in the assay with T-47D breast were -83.5% (active), -60.8% (active) and -57.8% (active), respectively.

Regarding `Nc1ncn([C@@H]2O[C@H](CO)[C@@H](O)[C@H]2O)c(=O)n1`, the growth is 22.4% with OVCAR-8 ovarian; 56.8% in the assay on OVCAR-5 ovarian; 34.1% with OVCAR-4 ovarian; 17.4% with SK-OV-3 ovarian; 18.5% in the assay on IGROV1 ovarian; 22.7% in the assay with OVCAR-3 ovarian. Further, the growth was 23.7% in the assay on HS 578T breast, 29.1% with NCI/ADR-RES ovarian and 26.6% with T-47D breast.

Turning to `COc1ccccc1/C=C/C(=O)c1ccccc1`, the growth in the assay with OVCAR-8 ovarian is 61.8%; with OVCAR-5 ovarian, 105%; in the assay with OVCAR-4 ovarian, 70.2%; in the assay on SK-OV-3 ovarian, 118%; in the assay with IGROV1 ovarian, 28.8%; with OVCAR-3 ovarian, 59.9%. Further, the growth is 73.9% with HS 578T breast, 86.7% with NCI/ADR-RES ovarian and 94.8% in the assay with T-47D breast.

`Nc1ccc2c(c1)Cc1cc(N)c(Br)cc1-2`: the growth in the assay on OVCAR-8 ovarian is 102%; in the assay on SK-OV-3 ovarian, 101%; with IGROV1 ovarian it was 116%; in the assay with OVCAR-3 ovarian it was 115%; with HS 578T breast, 76.7%; with NCI/ADR-RES ovarian, 90.2%. In addition, the growth in the assay on T-47D breast was 78.5%.

`O=C1c2ccc3c4c(ccc(c24)C(=O)N1CCNCc1ccccc1)C(=O)N(CCNCc1ccccc1)C3=O`: the growth with OVCAR-8 ovarian is 2.34% (active); in the assay with OVCAR-5 ovarian, 132%; in the assay with OVCAR-4 ovarian, -97.8% (active); with SK-OV-3 ovarian it was 109%; in the assay on IGROV1 ovarian it was -75.7% (active); in the assay with OVCAR-3 ovarian, -62.6% (active). Further, the growth in the assay on HS 578T breast was 102%; with T-47D breast, -27.2% (active).

As to `COc1cc(CNCCCCCCN2C(=O)c3cccc4cccc(c34)C2=O)ccc1O`, the growth is 69% in the assay on OVCAR-8 ovarian; 116% in the assay on OVCAR-5 ovarian; 69% with SK-OV-3 ovarian; 90.1% with OVCAR-3 ovarian; 106% in the assay with HS 578T breast; 65.3% with T-47D breast.

For `Clc1ccc(Nc2ccnc(NCCNc3ccnc4cc(Cl)ccc34)n2)cc1`, the growth with OVCAR-8 ovarian is 16.9%; with OVCAR-5 ovarian, 61.4%; with OVCAR-4 ovarian it was 24.9%; in the assay on SK-OV-3 ovarian, 60%; in the assay on IGROV1 ovarian, -8.25% (active); in the assay with OVCAR-3 ovarian it was 57.8%. Moreover, the growth in the assay with HS 578T breast was -25% (active); in the assay on NCI/ADR-RES ovarian, 44.8%; in the assay on T-47D breast, -60.2% (active).

As to `CCCCCCCCCCCCCCCCCCOCC(COCCOCC[N+]1(CCCCCC(=O)[O-])CCCC1)Oc1ncccn1` (configuration not stated), the growth with OVCAR-5 ovarian is -0.76% (active); in the assay on SK-OV-3 ovarian, 83.5%; in the assay on IGROV1 ovarian, -15.2% (active); in the assay with OVCAR-3 ovarian, 62.6%; with HS 578T breast it was 65.6%; in the assay with NCI/ADR-RES ovarian, 108%. Also, in the assay on T-47D breast, the growth was 42.3%.

With `O=C1C(=O)c2ccccc2C(O)=C1CCCc1ccc(C2CCCCCC2)cc1`, the growth with OVCAR-8 ovarian was 46.8%; with OVCAR-5 ovarian it was 82.6%; in the assay on OVCAR-4 ovarian, 20.9%; with SK-OV-3 ovarian, 48.8%; in the assay on IGROV1 ovarian, 21%; with OVCAR-3 ovarian it was 51.5%. Further, the growth in the assay on HS 578T breast was 115%; in the assay on T-47D breast it was 29%.

In the case of `CS(=O)(=O)Nc1cccc(-c2cc(-c3ccccc3Cl)c(C#N)c(N)n2)c1`, the growth with OVCAR-8 ovarian was 44%; in the assay with OVCAR-4 ovarian it was 47.1%; in the assay on SK-OV-3 ovarian it was 22%; with IGROV1 ovarian, 51.4%; in the assay with OVCAR-3 ovarian it was -29.3% (active); in the assay on HS 578T breast it was -1.53% (active). The growth in the assay on T-47D breast was 36.9%.

As to `CCCN(CCC)CCC(O)c1cc2c(c3ccccc13)CCCC2` (configuration not stated), the growth with OVCAR-8 ovarian was 102%; in the assay on OVCAR-5 ovarian, 84.9%; with OVCAR-4 ovarian it was 103%; in the assay on SK-OV-3 ovarian it was 90.1%; with IGROV1 ovarian, 77.8%; in the assay with HS 578T breast, 88%. Further, the growth was 83.3% in the assay with NCI/ADR-RES ovarian and 68.9% in the assay on T-47D breast.

In the case of `CCc1ccc2c(c1)N(CCO)C1=C(C(=O)OC1)C2c1ccccc1` (configuration not stated), the growth was 93.9% in the assay with OVCAR-5 ovarian; 104% in the assay with OVCAR-4 ovarian; 94.9% in the assay on SK-OV-3 ovarian; 95.8% in the assay on IGROV1 ovarian; 111% in the assay on OVCAR-3 ovarian; 125% in the assay on HS 578T breast. Besides, the growth was 78.7% in the assay with NCI/ADR-RES ovarian and 95.6% in the assay with T-47D breast.

On to `CN(C)c1ccc(-c2cc(-c3cccc(NS(C)(=O)=O)c3)nc(N)c2C#N)cc1`, for which the growth with OVCAR-8 ovarian was 30%; with OVCAR-5 ovarian it was 52%; with OVCAR-4 ovarian it was 45.7%; with SK-OV-3 ovarian it was 15.1%; in the assay with IGROV1 ovarian it was 80.4%; with OVCAR-3 ovarian, -48.2% (active). In addition, the growth with HS 578T breast was 15.3%; in the assay with T-47D breast it was 80.4%.

As for `CC(=O)c1nc2ccccc2n1CCNC(N)=O`, the growth in the assay on OVCAR-8 ovarian was 85.1%; in the assay on OVCAR-5 ovarian, 97.5%; in the assay with SK-OV-3 ovarian, 91.5%; with IGROV1 ovarian, 88.9%; with OVCAR-3 ovarian, 82.7%; in the assay with HS 578T breast it was 68.9%. Besides, the growth is 101% with NCI/ADR-RES ovarian and 67.8% in the assay with T-47D breast.

Turning to `COc1ccc(OC)c(/C=C/c2nc(SC)n(-c3ccc(Cl)cc3)n2)c1`, the growth in the assay with OVCAR-8 ovarian is 78.5%; with OVCAR-5 ovarian, 112%; in the assay with OVCAR-4 ovarian it was 70%; in the assay on SK-OV-3 ovarian, 83.8%; with IGROV1 ovarian, 61.8%; in the assay with HS 578T breast, 91.2%. The growth with T-47D breast is 42.8%.

The record behind these values is PubChem BioAssay (NCI).
